# From PubChem BioAssay
# Several values for one entry are separate records, joined by “and”; a condition that tells them apart may be missing. Equal entries are not always repeated. Activity calls are given as the source filed them.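 How the source made its calls, unless noted: active means z-score of at least 1.8 in each of two replicates, scored against plate mean and spread of sample wells; inactive means the rest.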
# Key:
# [1] = tested on: Aerobactin synthetase IucA (Klebsiella pneumoniae); test: IucA aerobactin synthetase inhibitors, biochemical, Tocris library, absorbance (AID 1345561; call rule not given here;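 further: 100% = enzyme without compound and 0% = no enzyme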); conditions: purified IucA enzyme assay, absorbance (OD) read-out; stronger effect = lower value;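 tested at 8 µM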
# [2] = sensitizers of A549 cells to miR-34 induction, primary screen, imaging, A549 dox-inducible miR-34, nuclei and caspase counts (AID 1347080;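 active means compounds whose cell count with miR-34 switched on is under 0.7 times the count with it off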); conditions: A549 miR-34 inducible, Hoechst nuclei count, 48 h
# [3] = viability rescue of complex I mutant cybrids, primary screen, cell-based, galactose medium, ATP luminescence (AID 1645843); conditions: complex I mutant cybrid cells, 72 h, stronger effect = higher value;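 further: positive z means more ATP and so rescue of galactose-driven cybrid death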
# [4] = survival rescue of mitochondrial mutant cells in low glucose, primary screen, MELAS cybrids, Rieske KO mouse fibroblasts, CellTiter-Glo (AID 1508586;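 active means mean z-score across replicates of 1.96 or higher in either the MELAS or the Rieske mutant cell line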;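 further: z relative to plate mean and SD of compound and empty wells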)
# [5] = stronger effect = lower value, cell number ratio, induced over uninduced
# [6] = measured here: relative caspase fold change +Dox/-Dox
# [7] = measured here: total cells with miR-34 induction, stronger effect = lower value
# [8] = measured here: total cells without miR-34 induction
Structure (SMILES),remaining activity [1],"fold change [2, 5]","fold change [2, 6]","cell count [2, 7]","cell count [2, 8]",z-score [3],fold change ([2]; stronger effect = lower value),"z-score ([4]; MELAS cybrid survival, CellTiter-Glo 48 h, stronger effect = higher value)","z-score ([4]; Rieske KO mouse fibroblast survival, CellTiter-Glo 72 h)"
Cc1[nH]c2ccc(Cl)cc2c1C1=CCNCC1,103% (inactive),0.919 (inactive),1.4,7850,8550,-0.42 (inactive),–,–,–
NCC(CS(=O)(=O)O)c1ccc(Cl)cc1 (stereo not given),108% (inactive),0.961 (inactive),1.04,9200,9570,0.475 (inactive),–,–,–
Fc1ccc(C(OCCN2CCN(C/C=C/c3ccccc3)CC2)c2ccc(F)cc2)cc1,116% (inactive),0.843 (inactive),1.03,2280,2710,-1.23 (inactive),–,–,–
Cc1ccc2c(c1)Cc1c(C(=O)NN3CCCCC3)nn(-c3ccc(Cl)cc3Cl)c1-2,102% (inactive),0.912 (inactive),1.23,5690,6240,-0.67 (inactive),–,–,–
c1ccc(CC(c2ccccc2)N2CCCCC2)cc1 (stereo not given),103% (inactive),–,0.814,9440,9860,-0.99 (inactive),0.958 (inactive),–,–
O=Cc1cn(Cc2ccc(Cl)cc2)c2ccccc12,119% (inactive),0.901 (inactive),1.34,4020,4470,-0.645 (inactive),–,–,–
Cc1o[nH]c(=O)c1C[C@H](N)C(=O)O,106% (inactive),1.04 (inactive),0.71,9160,8800,0.59 (inactive),–,–,–
O=C1/C(=C/c2ccccc2)C[C@@]2(O)C3Cc4ccc(O)c5c4[C@@]2(CCN3CC2CC2)[C@H]1O5,97.5% (inactive),–,0.83,919,833,-1.12 (inactive),1.1 (inactive),–,–
Cn1c2c(c3ccccc31)CCNCC2,98.4% (inactive),0.896 (inactive),1.23,8130,9070,-0.23 (inactive),–,–,–
C=CCN1CC[C@]2(C)c3cc(O)ccc3CC1[C@@H]2C,113% (inactive),–,0.641,8610,8960,0.05 (inactive),0.961 (inactive),–,–
CCCCCOc1c(OC)ccc2cc(C(=O)NCc3ccc4c(c3)OCO4)c(=O)[nH]c12,107% (inactive),1.04 (inactive),1.43,5450,5260,0.125 (inactive),–,–,–
O=C(O)/C=C/CO,109% (inactive),0.992 (inactive),0.9,9440,9510,-0.335 (inactive),–,–,–
CCC(Oc1ccc(Cl)cc1)C(=O)OC1CC2CCC(C1)N2C (stereo not given),88.1% (inactive),0.91 (inactive),1.03,8430,9270,-0.285 (inactive),–,–,–
Cn1cc(C(=O)C(=O)N[C@H]2CN3CCC2CC3)c2ccccc21,92.5% (inactive),0.891 (inactive),1.06,8410,9440,0.935 (inactive),–,–,–
Cc1ccc2c(c1)Cc1c(C(=O)NC3CCCCC3)nn(-c3ccc(Cl)cc3Cl)c1-2,103% (inactive),0.986 (inactive),1.35,8570,8690,-0.01 (inactive),–,–,–
CCN(CC)CCO[C@H]1CC[C@@]2(C)C(=CC[C@@H]3[C@@H]2CC[C@]2(C)C(=O)CC[C@@H]32)C1,113% (inactive),0.896 (inactive) and 0.878 (inactive),0.558 and 0.739,5320 and 6330,5930 and 7220,-0.79 (inactive),–,–,–
CC(C)(C)NCC(O)COc1cccc2[nH]c(C#N)cc12 (stereo not given),115% (inactive),0.911 (inactive),1.8,9030,9910,0.025 (inactive),–,–,–
Cc1cc(C)cc(C(=O)OC2CC3CCC(C2)N3C)c1 (stereo not given),86.6% (inactive),0.914 (inactive),1.01,8100,8850,-0.125 (inactive),–,–,–
CC(C)n1cnc2c(C(=O)N[C@H]3CN4CCC3CC4)cc(Cl)cc21,102% (inactive),0.928 (inactive),0.88,8010,8630,2.03 (inactive),–,–,–
CCCOc1ccc2[nH]cc(C3=CCNCC3)c2n1,119% (inactive),0.982 (inactive),0.876,9040,9210,-0.37 (inactive),–,–,–
O=C1Nc2cc(Cl)c(Cl)cc2N2CCNCC12 (stereo not given),125% (inactive),0.949 (inactive),0.693,8510,8970,-0.265 (inactive),–,–,–
Cc1cccc(C(C)c2cnc[nH]2)c1C (stereo not given),123% (inactive),–,–,–,–,-0.255 (inactive),–,0.00954 (inactive) and -0.104 (inactive) and -0.218 (inactive),0.0551 and -0.0823 and -0.0306
